Rows were chosen to be rich in hits. Some 8.1% of all compounds tested hit in one or more screens of this group.
ClpP mod = qHTS Assay for Activators of ClpP; AID 651965, 2013; ATP-dependent Clp protease proteolytic subunit (Bacillus subtilis (strain 168)), P80244; purified B. subtilis ClpP, FRET peptide cleavage, 20 min; 340,000 tested, 1.9% active; Potency, µM (doses to about 57.5 µM); active = well fitted falling curve with a large enough effect; inconclusive = small, poorly fitted or top-dose-only effect; inactive = no such curve, though single readings can be large or run the other way; note: the source files actives as falling curves though it sought activators and does not explain the sign; nearly all actives have a fitted effect of over 65% in size
Target sequence (P80244 whole entry, looked up): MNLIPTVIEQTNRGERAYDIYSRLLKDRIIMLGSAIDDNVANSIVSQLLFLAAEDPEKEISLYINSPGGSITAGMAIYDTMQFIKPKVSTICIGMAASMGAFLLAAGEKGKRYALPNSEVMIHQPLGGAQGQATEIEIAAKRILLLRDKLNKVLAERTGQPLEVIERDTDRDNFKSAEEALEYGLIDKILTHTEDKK
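Purified B. subtilis ClpP, 10 microg/mL final in Tris/HCl pH8 with KCl, BSA, glycerol and Tween-20, cleaved an Abz/nitrotyrosine-quenched decapeptide. Fluorescence (ex 320, em 430) was read at 0 and 20 min at room temperature. Delta was normalized to 5.8 microM ADEP and DMSO/no-enzyme controls.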
PINK1 modulator = changes PINK1 expression; PINK1 immunofluorescence, high-content cytometry, 24 h; Potency, µM (doses to about 76.6 µM), hits mostly activators; 410,000 tested, 0.2% active; active = well fitted activation curve with a large enough effect; inconclusive = small, poorly fitted or top-dose-only effect; cell line not stated here; note: nearly all actives have a fitted effect of over 65% in size
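Stable cell line, 250 cells/well, 12 h attachment; compounds pinned at 5 concentrations, 24 h; CCCP control. Fixed with nuclear dye, primary antibodies 12 h at 10 degrees C, secondary plus cell stain; laser-scanning cytometer read.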
Epigenetic reg = derepresses silenced GFP reporter in murine cells. murine LDR cells, GFP reporter derepression, 30 h. 280,000 tested, 0.2% active. Potency, µM (top dose mostly 53.9 µM), usual class: activators; note: nearly all actives have a fitted effect of over 60% in size
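Reporter derepression read as number of fluorescent GFP-positive objects, 20-120 um in size, counted by laser-scanning cytometer. Mouse LDR line with an epigenetically silenced CMV-GFP locus; compound incubation 30 h, 37 C.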
VP16 counter = counter-screen for ROR gamma inhibitors: Gal4-VP16 reporter | Drosophila S2 Gal4-VP16 UAS-luciferase, luminescence, 20 h | Potency, µM (top dose mostly 53.6 µM), hits mostly inhibitors | 310,000 tested, 3.5% active;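 note: Gal4-VP16 expression switched on by copper sulfate through the metallothionein promoter; nearly all actives have a fitted effect of over 50% in size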
RORgamma inh = blocks mouse ROR gamma transcriptional activity; Drosophila S2 Gal4-RORgamma UAS-luciferase reporter, 20 h; Potency, µM (doses to about 53.6 µM), hits mostly inhibitors; 310,000 tested, 5.4% active; AID 2551; note: nearly all actives have a fitted effect of over 60% in size
Target sequence (P51450 whole entry, looked up, the tested form may be a part): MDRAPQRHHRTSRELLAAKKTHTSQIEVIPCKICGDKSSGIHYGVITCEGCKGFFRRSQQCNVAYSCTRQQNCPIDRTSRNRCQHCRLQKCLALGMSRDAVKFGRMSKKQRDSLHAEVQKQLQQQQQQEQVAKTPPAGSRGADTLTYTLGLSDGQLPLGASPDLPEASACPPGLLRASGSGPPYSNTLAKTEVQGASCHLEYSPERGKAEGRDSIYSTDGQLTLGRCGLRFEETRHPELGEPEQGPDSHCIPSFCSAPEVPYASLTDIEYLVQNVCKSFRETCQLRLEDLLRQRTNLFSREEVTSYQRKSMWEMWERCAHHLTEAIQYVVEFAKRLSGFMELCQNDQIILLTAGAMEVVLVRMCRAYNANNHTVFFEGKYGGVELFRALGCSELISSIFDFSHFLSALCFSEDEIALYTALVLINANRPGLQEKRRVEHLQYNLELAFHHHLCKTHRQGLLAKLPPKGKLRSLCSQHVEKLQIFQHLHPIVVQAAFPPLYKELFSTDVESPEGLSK
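ROR gamma transcriptional activity was tracked as Gal4-UAS luciferase output in stably transfected Drosophila Schneider cells, with compound added 1 hr before 700 uM copper sulfate induction and a 20 hr ambient-temperature incubation.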
Sfp inh = inhibitors of Bacillus subtilis Sfp phosphopantetheinyl transferase; Q9F4F7; Biochemical Sfp PPTase activity, qHTS; Potency, µM, usual class: inhibitors; 310,000 tested, 3.5% active;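 note: the enzyme is Sfp with the accession as filed and its product quenches rhodamine fluorescence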
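Fluorescence-quenching assay: 15 nM Sfp-PPTase preincubated 15 min at room temperature with compound, then 5 uM rhodamine-CoA and 12.5 uM BHQ-2-labelled YbbR peptide added. Fluorescence (ex 525/em 598 nm) read at start and after 30 min; difference gives rate.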
A number is an active result; [ ] = another dose, or the depositor's remark. Unless noted, calls come from the whole dose curve; as a rule, active = well fitted curve in the direction sought with a large enough effect; inconclusive = small, poorly fitted or top-dose-only effect, or another doubt; inactive = no such curve, though single readings can be large; an effect the other way counts as inactive or inconclusive.

`C[C@H](NC(=O)c1nc[nH]c1C(=O)N[C@@H](CCCCNC(=O)OC(C)(C)C)C(=O)OC(C)(C)C)C(=O)OC(C)(C)C` gave ClpP mod inactive, PINK1 modulator inactive, Epigenetic reg inactive, VP16 counter 12.6µM, RORgamma inh inconclusive and Sfp inh inactive.
`CCc1nc2c(sc3nc4c(cc32)COC(C)(C)C4)c(=O)n1Cc1ccccc1` gave ClpP mod inactive, PINK1 modulator inactive, Epigenetic reg inactive, VP16 counter inactive, RORgamma inh inactive and Sfp inh inactive.
Screening CCCOc1ccccc1C(=O)N1CCCCC1CCN1CCCCC1 (stereo not drawn) returned ClpP mod inactive, PINK1 modulator inactive and Epigenetic reg inactive.
CCc1nnc(NC(=O)CSc2nnc(CSc3nc(C)cc(C)n3)o2)s1 was read as ClpP mod inactive, PINK1 modulator inactive, Epigenetic reg inactive, VP16 counter 13µM, RORgamma inh 5.6µM and Sfp inh 50µM.
For Cc1ccccc1C1=C/C(=C(\SS/C(C(=O)c2ccc(OCC(=O)O)c(Cl)c2Cl)=C2\C=C(c3ccccc3C)SS2)C(=O)c2ccc(OCC(=O)O)c(Cl)c2Cl)SS1 the results were ClpP mod inactive and PINK1 modulator 35.5µM.
Screening COc1ccc(C(=O)N2CCCC(c3nc(-c4ccc(OC)c(OC)c4)no3)C2)c(OC)c1 (stereo not drawn) returned ClpP mod 28µM, PINK1 modulator inactive, Epigenetic reg inactive, VP16 counter inactive, RORgamma inh inactive and Sfp inh inactive.
C/C(=N\Nc1nc2c(s1)CCCC2)c1ccc(Cl)cc1 was read as ClpP mod inconclusive, PINK1 modulator inactive, Epigenetic reg inconclusive, VP16 counter 11.2µM, RORgamma inh 1.26µM and Sfp inh 50.1µM.
For O=C(C1CC12CCN(Cc1cccc3cccnc13)CC2)N1CCN(Cc2cccs2)CC1 (stereo not drawn) the results were PINK1 modulator inactive.
Screening O=C(Nc1nccs1)c1ccc(COc2c(F)c(F)cc(F)c2F)o1 returned ClpP mod inactive and PINK1 modulator inactive.
COc1cc(-c2cc(C)c3c(OC)ccc(OC)c3n2)cc2c1OCCN(C(=O)Cn1nc(C)cc1C)C2 was read as PINK1 modulator inactive.
`CCC(C)O` (stereo not drawn) gave VP16 counter inactive and RORgamma inh inactive.
Screening COc1ccc(/C=C/c2ccc3c(Br)ccc(O)c3n2)cc1 returned PINK1 modulator inactive, VP16 counter 3.5µM, RORgamma inh 3.2µM and Sfp inh inactive.
Cc1ccc2nc(COc3cccc(NC(=O)COc4ccccc4F)c3)cc(=O)n2c1 was read as ClpP mod inactive, PINK1 modulator inactive and Epigenetic reg inconclusive.
Screening O=C(N/N=C/c1ccc(-c2ccc([N+](=O)[O-])cc2)o1)c1cccnc1 returned ClpP mod inactive, PINK1 modulator inconclusive, Epigenetic reg inconclusive, VP16 counter inactive, RORgamma inh 11µM and Sfp inh inactive.
For Cc1ccc(/C=C/C(=O)Nc2ccc(Oc3ccccc3)cc2)o1 the results were ClpP mod inactive, PINK1 modulator inactive, Epigenetic reg inactive, VP16 counter inconclusive, RORgamma inh inactive and Sfp inh 28µM.
Screening Cc1ccccc1-n1c(C)n[nH]c1=S returned ClpP mod inactive, PINK1 modulator inactive, Epigenetic reg inactive, VP16 counter inactive, RORgamma inh inconclusive and Sfp inh 79µM.
Screening C/C(CS(=O)(=O)c1ccccc1)=N\O returned PINK1 modulator inactive, Epigenetic reg inactive[10.1 µM], VP16 counter inactive[10 µM], RORgamma inh inactive and Sfp inh inactive.
`COc1ccc(/C(O)=C2/C(=O)C(=O)N(CCN3CCOCC3)C2c2ccccn2)cc1OC` (stereo not drawn) gave ClpP mod inactive, PINK1 modulator inactive, Epigenetic reg inactive, VP16 counter inactive, RORgamma inh inactive and Sfp inh 50.1µM.
Cc1cccc(C(=O)OCC(=O)NCCNC(=O)COC(=O)c2cccc(C)c2C)c1C was read as ClpP mod inactive, PINK1 modulator inactive, VP16 counter inconclusive, RORgamma inh 13µM and Sfp inh inactive.
COc1cc(-c2nc3ccc(N4CCN(C)CC4)cc3[nH]2)cc(OC)c1OC was read as PINK1 modulator inactive, Epigenetic reg inactive, VP16 counter inconclusive, RORgamma inh 7.1µM and Sfp inh inactive.
`CN1CCN(CCC(=O)N/N=C/c2cc([N+](=O)[O-])ccc2O)CC1` gave ClpP mod inactive, PINK1 modulator inactive, Epigenetic reg inactive, VP16 counter inconclusive, RORgamma inh inconclusive and Sfp inh inactive.
Cc1ccc(S(=O)(=O)CCC(=O)OCc2ccc(S(=O)(=O)C(C)C)cc2)cc1 was read as ClpP mod inactive, PINK1 modulator inactive, Epigenetic reg inactive, VP16 counter inactive, RORgamma inh inactive and Sfp inh inactive.
For CCOC(=O)N1CCC(=NNc2ncc(C(F)(F)F)cc2Cl)CC1 the results were PINK1 modulator inactive, Epigenetic reg inactive, VP16 counter inconclusive, RORgamma inh 7.1µM and Sfp inh inconclusive.
`O=C(N/N=C/c1ccccc1O)C(=O)Nc1ccccn1` gave ClpP mod inactive, PINK1 modulator inactive, Epigenetic reg inactive, VP16 counter 10µM, RORgamma inh 1.4µM and Sfp inh inactive.
Screening O=C(C[N+]1(CCO)CCOCC1)c1cccc2ccccc12 returned ClpP mod inactive and PINK1 modulator inactive.
Screening CCOc1ccccc1N=Cc1c(O)c2ccccc2oc1=O returned ClpP mod inactive, PINK1 modulator inactive, VP16 counter inactive, RORgamma inh inactive and Sfp inh inactive.
COc1cccc(N/C=C/C(=O)c2ccc(Br)cc2)c1 was read as ClpP mod inactive and PINK1 modulator inactive.
CC(C)(C)C(=O)n1nc(-c2ccccc2)oc1=O was read as ClpP mod 32µM, PINK1 modulator inactive, Epigenetic reg inactive, VP16 counter inactive, RORgamma inh inactive and Sfp inh inactive.
NNC(=O)CSc1nc(-c2ccccc2)cn1-c1ccccc1 was read as ClpP mod inactive, PINK1 modulator inactive, Epigenetic reg inactive, VP16 counter inactive, RORgamma inh 5.62µM and Sfp inh inactive.
Screening CCCC[C@@H](NC(=O)[C@@H](Cc1cn(C(=O)OC)c2ccccc12)NC(=O)[C@H](CC(C)(C)C)NC(=O)N1[C@H](C)CCC[C@@H]1C)C(=O)O returned Epigenetic reg inactive, VP16 counter inactive, RORgamma inh inactive and Sfp inh inactive.
Screening c1ccc(N2N=C(c3cccs3)CC2c2ccco2)cc1 (stereo not drawn) returned ClpP mod 16µM, PINK1 modulator inactive, Epigenetic reg inactive, VP16 counter inactive, RORgamma inh inactive and Sfp inh inactive.

Compound activity (PubChem)
